Assay results from the supplement of paper PMC8291772.
± gives the standard error. In all, about 1,300 sequences were measured (“fluorescence a.u.”: median about 420, highest 2% from about 1,100 on). Many of the other results were omitted from the sample, so the highest values are more common in it than they were.

Target: terminal deoxynucleotidyl transferase (calf thymus) (UniProt P06526)
Assay: TdT poly-dT extension signal (Cy3 hybridisation fluorescence, uncapped minus capped) (fluorescence a.u.); higher = more efficient initiation of TdT extension
Details: initiator chemistry: 2'-O-methyl-RNA, free 3'-OH (5'-tethered via HEG linker)
Description: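 All mono- to pentamer 2'-O-methyl-RNA initiators were made by photolithographic in situ synthesis (3'-NPPOC amidites, reverse direction, free 3'-OH) on glass on a hexaethylene glycol linker. Each was made in uncapped and DMTr-dT-capped versions, about 11 replicates each. Arrays were extended with calf thymus TdT (0.2 U/uL), 100 uM dTTP and 0.25 mM CoCl2 for 120 min at 37 C, hybridised with an rA18-Cy3 probe and scanned at 532 nm. The value is the mean uncapped minus the mean capped signal. IDs are written 3'->5' and are reversed to 5'->3'; all nucleotides are 2'-OMe.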

Chain of terminal deoxynucleotidyl transferase (calf thymus) (P06526 whole entry): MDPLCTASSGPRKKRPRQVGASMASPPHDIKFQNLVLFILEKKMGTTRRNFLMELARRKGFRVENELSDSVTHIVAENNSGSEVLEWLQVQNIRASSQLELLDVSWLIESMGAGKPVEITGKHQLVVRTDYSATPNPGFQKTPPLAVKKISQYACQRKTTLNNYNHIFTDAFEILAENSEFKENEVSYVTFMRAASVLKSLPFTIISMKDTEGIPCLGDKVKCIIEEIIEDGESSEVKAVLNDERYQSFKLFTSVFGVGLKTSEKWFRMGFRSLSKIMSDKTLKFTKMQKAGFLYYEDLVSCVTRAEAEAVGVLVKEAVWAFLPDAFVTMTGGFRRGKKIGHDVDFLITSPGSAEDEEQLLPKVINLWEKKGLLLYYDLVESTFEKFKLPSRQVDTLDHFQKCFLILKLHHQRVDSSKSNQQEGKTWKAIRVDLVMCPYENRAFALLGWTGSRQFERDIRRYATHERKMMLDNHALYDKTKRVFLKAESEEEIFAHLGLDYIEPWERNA

| Sequence | TdT poly-dT extension signal |
| --- | --- |
| GAAAC | 1000 ± 140 |
| UAAG | 401 ± 44 |
| CAGU | 512 ± 30 |
| GAGGC | 1040 ± 84 |
| UAAGC | 1190 ± 89 |
| AAGGC | 1170 ± 40 |
| UUCGU | 500 ± 42 |
| GGUA | 376 ± 23 |
| GGGGG | 472 ± 39 |
| UGCGG | 324 ± 29 |
| CCCGC | 1200 ± 97 |
| CGUGC | 1220 ± 81 |
| CAGCU | 361 ± 26 |
| UUUCA | 224 ± 24 |
| GCAG | 492 ± 30 |
| GAGGG | 362 ± 32 |
| AGUGC | 1230 ± 130 |
| AACUC | 504 ± 22 |
| CUCCG | 194 ± 14 |
| CACGG | 422 ± 55 |
| CCACC | 410 ± 37 |
| GUAUG | 157 ± 12 |
| GUAAC | 558 ± 40 |

| Sequence | TdT poly-dT extension signal |
| --- | --- |
| ACUCG | 256 ± 14 |
| AAAGC | 1270 ± 67 |
| AGGAG | 436 ± 25 |
| CCGCG | 351 ± 19 |
| CAUU | 293 ± 19 |
| GGAC | 724 ± 120 |
| CACA | 425 ± 22 |
| CACUG | 276 ± 22 |
| AAGG | 383 ± 41 |
| CCCAU | 552 ± 28 |
| GGGC | 1320 ± 130 |
| GGCGG | 310 ± 26 |
| AGAG | 491 ± 39 |
| UGCAA | 770 ± 77 |
| UAAAA | 1190 ± 120 |
| UGUG | 149 ± 15 |
| AGAGA | 827 ± 77 |
| AUUCC | 377 ± 21 |
| GAAA | 879 ± 110 |
| CAGGU | 493 ± 28 |
| CUCUU | 266 ± 14 |
| CCCCC | 425 ± 34 |
| CUGUC | 440 ± 40 |

| Sequence | TdT poly-dT extension signal |
| --- | --- |
| UCGAU | 402 ± 31 |
| GUAAU | 383 ± 30 |
| UCUG | 199 ± 16 |
| UCCGC | 1090 ± 36 |
| GCCG | 192 ± 16 |
| GGCUG | 287 ± 31 |
| UUCGC | 1170 ± 79 |
| CGCUG | 264 ± 25 |
| UUGCU | 326 ± 35 |
| AGAGC | 1140 ± 83 |
| GACA | 349 ± 28 |
| CUCGU | 483 ± 44 |
| CCCCG | 227 ± 18 |
| UAAA | 764 ± 51 |
| ACAGA | 899 ± 79 |
| ACAAA | 1170 ± 100 |
| AAUAC | 583 ± 71 |
| CGAU | 429 ± 24 |
| AUUC | 339 ± 23 |
| AAAAG | 572 ± 40 |
| GGCAU | 577 ± 48 |
| UCAUU | 329 ± 26 |
| UAGU | 371 ± 23 |

| Sequence | TdT poly-dT extension signal |
| --- | --- |
| AGUG | 231 ± 23 |
| CCGGC | 929 ± 50 |
| ACCAG | 559 ± 61 |
| GGUGU | 484 ± 37 |
| UGUGC | 1360 ± 95 |
| UCGC | 1140 ± 90 |
| GCGCA | 351 ± 19 |
| CAGUA | 544 ± 58 |
| GUCUA | 477 ± 45 |
| CACAU | 469 ± 23 |
| CAGC | 1170 ± 110 |
| AAUG | 175 ± 23 |
| CGUGA | 389 ± 45 |
| UCAGA | 821 ± 37 |
| UUUAA | 472 ± 39 |
| GCCGG | 264 ± 21 |
| CGCU | 427 ± 65 |
| GACGC | 1120 ± 110 |
| CGGGC | 1070 ± 81 |
| CGCCG | 324 ± 46 |
| CGAGC | 1020 ± 61 |
| AACUA | 675 ± 34 |
| ACAUC | 447 ± 23 |

| Sequence | TdT poly-dT extension signal |
| --- | --- |
| CGUUU | 232 ± 14 |
| UUCGA | 389 ± 32 |
| CAAAU | 657 ± 54 |
| CCAA | 1060 ± 95 |
| UACG | 231 ± 24 |
| AGUU | 341 ± 23 |
| AGUGG | 280 ± 18 |
| CAAGA | 858 ± 93 |
| GCAAA | 1260 ± 170 |
| AAUGA | 403 ± 20 |
| GCCAA | 696 ± 70 |
| CGUAC | 482 ± 33 |
| CCAGA | 833 ± 99 |
| AAUGG | 219 ± 18 |
| AAGAU | 506 ± 39 |
| UGAAA | 894 ± 54 |
| GAAAG | 560 ± 51 |
| CAUGU | 374 ± 35 |
| ACAA | 1060 ± 140 |
| UUAUA | 375 ± 34 |
| GGCUA | 621 ± 50 |
